# TDP1 cell noCPT: qHTS for Inhibitors of human tyrosyl-DNA phosphodiesterase 1 (TDP1): qHTS in cells in absence of CPT; DT40 Tdp1-/- hTDP1 cells, no CPT, ATP luminescence, 48 h; Potency, µM (doses to about 46.2 µM), hits mostly inhibitors; 420,000 tested, 15% active; further: nearly all actives have a fitted effect of over 55% in size
#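 Chicken DT40 Tdp1-/- cells complemented with human TDP1, screened without camptothecin (DMSO vehicle only), 400 cells/well. Compounds pin-transferred, cells incubated at 37 °C for at least 48 hr. Growth read as ATP-dependent luminescence (CellTiter-Glo, 30 min at RT).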
# HepG2 viability: kills HepG2 cells in TGF-b inhibitor counter-screen; 410,000 tested, 0.76% active; HepG2 CAGA-GFP viability, ATP luminescence, 18 h; Potency, µM (series often up to 46.1 µM), most hits filed as cytotoxic
#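 CellTiter-Glo luminescence gave cytotoxicity after 18 hours at 37 degrees C. The cells were HepG2 CAGA-GFP in 1% FBS DMEM, stimulated with 500 pg/mL TGF-beta after compound addition. %Activity was normalised to no-cell wells (complete cell-killing) and DMSO (no toxicity), and curves were fitted and classified.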
# TDP1 block: blocks human tyrosyl-DNA phosphodiesterase 1 | Q9NUW8 | Potency, µM (doses to about 130 µM), usual class: inhibitors | recombinant TDP1, AlphaScreen DNA substrate cleavage | 350,000 tested, 0.28% active | AID 485290; further: nearly all actives have a fitted effect of over 40% in size
# Target sequence (Q9NUW8 whole entry, looked up): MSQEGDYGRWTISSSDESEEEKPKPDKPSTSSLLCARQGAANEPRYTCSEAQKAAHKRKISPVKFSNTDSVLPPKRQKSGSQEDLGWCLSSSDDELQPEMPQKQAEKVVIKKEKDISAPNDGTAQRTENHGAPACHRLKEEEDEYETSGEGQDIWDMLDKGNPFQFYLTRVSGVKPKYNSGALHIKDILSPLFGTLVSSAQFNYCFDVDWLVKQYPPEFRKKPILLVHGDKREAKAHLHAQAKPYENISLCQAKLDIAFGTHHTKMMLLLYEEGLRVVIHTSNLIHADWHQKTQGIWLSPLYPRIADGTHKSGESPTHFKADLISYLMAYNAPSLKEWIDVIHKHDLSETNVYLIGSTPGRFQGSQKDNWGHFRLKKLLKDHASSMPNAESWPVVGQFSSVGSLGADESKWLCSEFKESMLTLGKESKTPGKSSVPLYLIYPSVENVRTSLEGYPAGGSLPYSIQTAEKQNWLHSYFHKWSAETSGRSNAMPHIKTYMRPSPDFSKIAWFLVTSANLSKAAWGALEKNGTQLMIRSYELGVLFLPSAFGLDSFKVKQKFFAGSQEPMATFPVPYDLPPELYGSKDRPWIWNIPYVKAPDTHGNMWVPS
#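 Tdp1 1 nM final; 15 min RT w/ cpd; substrate 15 nM, 5 min; beads 10 ug/ml, 10 min; AlphaScreen read. Neg ctrl: no enzyme.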
# TDP1 cell CPT: growth inhibition of DT40 Tdp1-/-;hTDP1 cells with camptothecin (screen for TDP1 inhibitors); chicken DT40 Tdp1-/-;hTDP1 cells + 20 nM CPT, ATP luminescence, 48 h; Potency, µM (top dose mostly 46.2 µM), hits mostly inhibitors; 420,000 tested, 12% active; AID 686979; further: nearly all actives have a fitted effect of over 55% in size
#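 Chicken DT40 Tdp1-/- cells stably complemented with human TDP1 were seeded at 400 cells/well in medium containing 20 nM camptothecin, exposed to pin-transferred compounds, and grown at 37 °C for at least 48 hr. Viability was read as ATP luminescence.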
# IL-1B inflam inh: inflammasome signaling inhibition, IL-1 beta readout | THP-1 LPS/ATP IL-1B secretion, AlphaLISA, 16 h; stronger effect = lower value | activity change, % at 57.5 µM | 360,000 tested, 4.7% active | AID 743279; in the data active means activity change below about -50%; inconclusive means mostly about -30% to -49%
#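 THP-1 cells pretreated 1 hr with compounds (up to 57.5 uM final), then stimulated with LPS (250 ng/mL final) plus ATP (1.25 mM final); secreted IL-1B measured by AlphaLISA after 16 hr, decreased signal indicating inhibition.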
# TGFb inhibitor: blocks TGF-b signaling | HepG2 CAGA-GFP TGF-b/SMAD3 reporter, GFP fluorescence, 18 h; TGF-beta stimulated, 500 pg/mL final | Potency, µM (doses to about 46.1 µM), most hits filed as inhibitors | 410,000 tested, 1.2% active; further: nearly all actives have a fitted effect of over 65% in size
#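 TGF-beta reporter screen: HEPG2 CAGA-GFP, 1% FBS, 500 pg/mL TGF-beta final, 18 h; per-cell GFP summed per well; curves fitted and categorized by class.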
# Numbers stand for hits; – = inactive; ? = inconclusive; · = no result given; [ ] = dose if it differs, or a comment. The list is not random: actives were taken first. Their share in the collection is about 19%. Unless noted, the call rests on the fitted dose curve; in most records, active means well fitted curve in the direction sought with a large enough effect; inconclusive means small, poorly fitted or top-dose-only effect, or another doubt; inactive means no such curve, though single readings can be large; an effect the other way counts as inactive or inconclusive.
SMILES,TDP1 cell noCPT,HepG2 viability,TDP1 block,TDP1 cell CPT,IL-1B inflam inh,TGFb inhibitor
CC(C)c1ccc(/C=C2\SC(=S)N(CCC(=O)N3CCCCC3CCO)C2=O)cc1 (stereo not drawn),21µM,–,–,?,-51,–
COc1cc(F)ccc1-c1csc(C(O)c2ccccc2)n1 (stereo not drawn),?,–,·,26µM,–,–
CCC(C)c1ccccc1N1CC(C(=O)N2CCN(c3ccccc3)CC2)CC1=O (stereo not drawn),23µM,–,·,15µM,–,–
CCOc1cccc(/C=N/N=C/c2cccc(OCC)c2O)c1O,–,–,·,–,–,–
Cc1cc(NNC(=O)c2cccc(C(F)(F)F)c2)nc2c1c(C)nn2C,5.8µM,–,–,10.3µM,–,?
O=c1[nH]cnc2c1sc1nc(C(F)F)cc(-c3ccccc3)c12,–,–,–,–,–,–
CCN(c1cccc(C)c1)S(=O)(=O)c1ccc2[nH]cc(C(=O)NCCCOC)c(=O)c2c1,?,–,–,–,·,?
Cc1ccc(CN2CCC[C@]3(N[C@H](c4ccc(C)cc4)[C@@H]4C(=O)N(Cc5ccccc5)C(=O)[C@@H]43)C2=O)cc1,?,–,·,?,–,–
O=C(CSc1nnc(CNC(=O)c2c(F)cccc2Cl)o1)Nc1ccccc1F,–,–,–,–,·,?
CC(=O)c1ccc(NC2=C(N3CCOCC3)C(=O)c3ccccc3C2=O)cc1,21µM,–,–,23µM,-76,?
CCOC(=O)[C@H]1[C@H]2COc3ccc(Cl)cc3[C@@H]2N2C(=O)[C@@H](CO)NC(=O)[C@@]12C,–,–,–,?,–,–
COc1ccccc1OCC(=O)N1CCCC(Nc2ccc(F)c(F)c2)C1 (stereo not drawn),–,–,–,–,–,–
O=C(Nc1cccnc1)c1cc(-c2cccnc2)nc2ccc(Br)cc12,?,–,–,?,–,–
COc1ccc(NC(=O)CSc2ncccc2C(=O)OC(C)C)cc1OC,12µM,–,–,12µM,–,–
CC[C@@H](C)[C@@H]1CN([C@@H](C)CN2CCC[C@H]2CN2C(N)=NC[C@H]2CC(C)C)C(=N)N1CCc1ccc(Cl)c(Cl)c1,?,–,–,?,?,?
CCOC(=O)c1ccc(NC(=S)N(CCCN2CCCC2)Cc2ccco2)cc1,?,–,–,?,-67.2,–
Cc1nn2c(=O)cc(COC(=O)c3ccco3)nc2s1,–,–,–,–,·,?
Cc1csc2nc(COC(=O)c3ccc(NC(=O)c4ccccc4Br)cc3)cc(=O)n12,18.4µM,–,–,20.6µM,·,–
O=S(=O)(c1ccccc1)N1CCC2(CCN(Cc3nccs3)CC2)CC1,–,·,·,–,·,·
CC(C)CCn1c(N)c(S(=O)(=O)c2cccs2)c2nc3ccccc3nc21,?,–,–,?,-87.6,15.8µM
Cc1ccc(C)c(NC(=O)Cn2c(=O)n(Cc3ccco3)c(=O)c3ccc(C(=O)NC4CCCC4)cc32)c1,16.4µM,–,–,?,·,–
N#Cc1ccc2[nH]cc(CCO)c2c1,–,–,·,–,–,–
O=C(c1ccco1)N1CCCC(N2CCN(c3cccc(C(F)(F)F)c3)CC2)C1 (stereo not drawn),21µM,–,–,16µM,?,–
CCOC(=O)C1(Cc2ccccc2)CCCCCC1=O (stereo not drawn),?,–,·,?,–,–
O=C(CCCc1ccccc1)NC12CC3CC(CC(C3)C1)C2,?,–,·,–,–,–
SMILES,TDP1 cell noCPT,HepG2 viability,TDP1 block,TDP1 cell CPT,IL-1B inflam inh,TGFb inhibitor
CCN(CC(=O)NC1CCS(=O)(=O)C1)S(=O)(=O)c1c(C)c(C)cc(C)c1C (stereo not drawn),–,–,·,–,–,–
Cc1cc(C)cc(NC(=O)Cn2nnc(C(=O)NCc3ccc(F)cc3)c2N)c1,?,–,–,21µM,–,–
COc1ccc(NC(=O)c2cc(=O)c3cc(C)cc(C)c3o2)cc1,?,–,–,?,·,–
Cc1cccc(CN2CCC(C(=O)Nc3ccc(Oc4cccnc4)cc3)CC2)c1,?,11µM,–,?,–,?
COc1ccc(C(CC(=O)Nc2ccccn2)N2Cc3ccccc3C2=O)cc1OC (stereo not drawn),–,–,–,–,–,–
COc1ccc(NC(=O)c2cc(-c3ccncc3)nc3ccc(Br)cc23)cc1OC,20.6µM,–,–,?,–,?
COc1cc(CCC(=O)Nc2ccc(C)c(S(=O)(=O)N(C)C)c2)cc(OC)c1OC,21µM,–,–,15µM,–,–
COc1ccccc1C=NNC(=O)c1ccccc1OCCOc1ccccc1,?,–,–,?,?,?
COc1ccc(-c2c(-c3ccccc3OC)sc3ccccc23)cc1C=O,18µM,–,–,?,–,?
Cc1ccc2[nH]c(CSc3nnc(NC(=O)COc4ccccc4Cl)s3)cc(=O)c2c1,?,–,–,?,·,–
Cn1c(=N)n(CC(=O)c2ccc(F)cc2)c2ccccc21,13µM,–,·,16µM,–,?
COc1ccc(CN(Cc2ccco2)C(=O)c2ccccc2F)cc1,16µM,–,–,16µM,·,–
CCOC(=O)COc1cc(N)c(Cl)cc1Cl,–,–,–,–,-53.4,?
CCC(C)NC(=O)c1c(C)oc2ncn(CC(C)C)c(=O)c12 (stereo not drawn),?,–,–,–,·,–
CCc1cccc2c(C(=O)C(NCCCOC)c3ccccc3)c[nH]c12 (stereo not drawn),?,–,–,?,–,–
S=C(NCCc1ccccc1)N1CCN(C23CC4CC(CC(C4)C2)C3)CC1,8.2µM,–,–,10µM,-84,–
CCOC(=O)c1c(S(=O)(=O)N2CCCC(C(=O)Nc3cc(C)ccc3OC)C2)c(C)n(C)c1C (stereo not drawn),?,–,–,?,·,?
COc1ccc2c(c1)C1=NN(/C(C)=C/C(C)=O)C(c3cccc(F)c3)C1CC2 (stereo not drawn),–,–,–,–,–,–
O=C(Nc1ccc(F)cc1F)c1cc2nc(-c3ccco3)cc(C(F)(F)Cl)n2n1,–,–,–,–,·,–
CCCN(CC(=O)Nc1ccccc1C)C(=O)C1CCN(c2ncnc3sc(C)c(C)c23)CC1,10.3µM,–,–,20.6µM,–,?
CCCn1c2ccccc2c2cnn(CC(=O)NCCc3ccccc3)c(=O)c21,?,–,–,23µM,·,?
COc1ccc(C2C(=O)N(C3CCCCC3)CC(=O)N2CCc2ccc(OC)c(OC)c2)cc1 (stereo not drawn),?,–,–,–,·,–
C=CCn1c(=O)c(C(=O)Nc2ccc(C)cn2)c(O)c2ccccc21,18µM,–,·,?,–,–
CCOC(=O)c1ccc(NC(=S)N(CCCN2CCCC2)Cc2cccs2)cc1,?,–,–,?,–,?
O=[N+]([O-])c1ccc(Sc2cccc3cccnc23)cc1,–,–,–,?,–,–

# Assay outcomes deposited in PubChem BioAssay by National Center for Advancing Translational Sciences (NCATS).
